High-throughput results deposited in PubChem BioAssay by National Center for Advancing Translational Sciences (NCATS).
RORg inh = ROR gamma (mouse) transcription inhibition | P51450 | Drosophila S2 Gal4-RORgamma UAS-luciferase reporter, 20 h | Potency, µM (doses to about 53.6 µM), for inactives: at the top dose activity change, negative = inhibition, actives largely listed as inhibitors | 310,000 compounds, 5.4% hits | AID 2551; note: nearly all actives have a fitted effect of over 60% in size
Target sequence (P51450 whole entry, looked up, the tested form may be a part): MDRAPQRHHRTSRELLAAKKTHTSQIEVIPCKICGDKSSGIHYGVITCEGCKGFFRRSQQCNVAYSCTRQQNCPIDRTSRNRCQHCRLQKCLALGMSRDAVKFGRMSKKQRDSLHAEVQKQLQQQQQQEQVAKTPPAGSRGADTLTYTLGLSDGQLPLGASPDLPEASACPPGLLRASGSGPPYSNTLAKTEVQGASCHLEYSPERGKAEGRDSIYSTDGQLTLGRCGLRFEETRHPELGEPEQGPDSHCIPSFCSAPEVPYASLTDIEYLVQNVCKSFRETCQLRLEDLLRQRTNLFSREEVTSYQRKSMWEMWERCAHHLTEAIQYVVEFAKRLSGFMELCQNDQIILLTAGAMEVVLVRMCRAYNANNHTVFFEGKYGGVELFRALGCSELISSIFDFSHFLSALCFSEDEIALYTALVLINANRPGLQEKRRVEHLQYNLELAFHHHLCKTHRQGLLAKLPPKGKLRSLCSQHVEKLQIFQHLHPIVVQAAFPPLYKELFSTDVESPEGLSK
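A Gal4/UAS one-hybrid system in insect cells: metallothionein-promoter Gal4–ROR gamma fusion plus Photinus luciferase reporter. Copper sulfate 700 uM final, 20 hr ambient incubation, luminescent detection after 10 min with reagent.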
KinaseGlo FLuc = blocks Kinase-Glo luciferase, a counter-screen artifact; Q27757; Potency, µM (top dose mostly 38.3 µM), for inactives: top-dose activity change, negative = inhibition, most hits filed as inhibitors; 200,000 compounds, 0.28% hits; Kinase-Glo luciferase, ATP luminescence, 8 min; note: nearly all actives have a fitted effect of over 60% in size
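Light output from Kinase-Glo luciferase with luciferin and 10 uM ATP in 50 mM imidazole pH 7.2, KCl, MgCl2, Tween 20, BSA; compound pin-delivered, 8-min ambient incubation, then luminescence read.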
VP16 counter = inhibits Gal4-VP16 luciferase reporter, ROR gamma counter-screen. Drosophila S2 Gal4-VP16 UAS-luciferase, luminescence, 20 h. Potency, µM (highest dose often 53.6 µM), without a hit: at the highest dose activity, negative = inhibition, most hits filed as inhibitors. 310,000 compounds, 3.5% hits;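 note: Gal4-VP16 expression switched on by copper sulfate through the metallothionein promoter; nearly all actives have a fitted effect of over 50% in size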
* = called active by the depositor; ? = inconclusive; . = no result shown; [ ] = another dose, or the depositor's remark. An excerpt weighted towards active compounds, which were near 6.2% of everything screened. Calls come from the whole dose curve; as a rule, active = well fitted curve in the direction sought with a large enough effect; inconclusive = small, poorly fitted or top-dose-only effect, or another doubt; inactive = no such curve, though single readings can be large; an effect the other way counts as inactive or inconclusive. % is set by controls: 0 for no effect and ±100 for the full control effect; potency is the fitted concentration of half-maximal effect.

SMILES | RORg inh | KinaseGlo FLuc | VP16 counter
CS(=O)(=O)N1CCCC(C(=O)Nc2ccccc2Cl)C1 (stereo not given) | -6% | . | -16%
CS(=O)(=O)N(CC(=O)Nc1cccc([N+](=O)[O-])c1)c1cccc(F)c1 | 22% | 0% | -8%
Oc1c(CN2CCCCC2)cc(Br)c2cccnc12 | 4µM* | 1% | 1µM*
N#Cc1ccccc1CSc1ncccc1C(=O)O | 1% | . | 6%
Fc1ccccc1-c1ccc(/C=N/Nc2nc3ccccc3[nH]2)o1 | 3.2µM* | ? | 3.5µM*
Cc1cccc(/C=N/NC(=O)c2ccc(F)cc2)n1 | 7.1µM* | . | ?
O=C(/C=C/c1ccc(OCc2ccccc2)cc1)c1cccs1 | -36% | 0% | -4%
CCOc1ccccc1N1C(=O)c2ccc(C(=O)Nc3cccnc3)cc2C1=O | 18% | -1% | 13µM*
CCNc1nc2c(c(=O)n(C)c(=O)n2C)n1CCCc1ccccc1 | ? | . | 11µM*
COc1ccc(-c2nnc(NC(=O)c3ccc(S(=O)(=O)N4CCc5ccccc5C4)cc3)o2)cc1 | 0.13µM* | -5% | 0.25µM*
CCOC(=O)C1=C(C)NC(=S)N(C(C)=O)C1c1ccc(Cl)cc1 (stereo not given) | 7.9µM* | 4% | 18µM*
O=C1C(=O)N(CCN2CCOCC2)C(c2ccc([N+](=O)[O-])cc2)/C1=C(/O)c1ccc2c(c1)OCO2 (stereo not given) | 7.9µM* | . | 11µM*
Cc1ccccc1NC(=O)c1ccc2ccccc2c1 | 36% | . | -1%
O=C(c1cc(-c2ccc(Br)cc2)on1)N1CCCCCC1 | -1% | . | ?
CC(c1ccc(O)cc1)(c1ccc(O)cc1)c1ccc(CCBr)cc1 | 19% | . | -2%
O=C(COc1c(Br)cc(Br)c2cccnc12)N1CCCCC1 | 10µM* | -3% | ?
Cc1ccc(NC(=O)C(OC(=O)c2ccc(C=O)cc2)c2ccccc2)cc1Cl (stereo not given) | -37% | 6% | ?
CC1CCN(C(=S)SCc2nc(N)nc(Nc3ccccc3)n2)CC1 | -65% | . | 6%
O=C(c1cnccn1)N1CCC2(CC1)CCN(c1ccncc1)CC2 | -5% | -5% | -9%
CCOc1ccc(NC(=O)Cn2c(=O)n(CC3CCCO3)c(=O)c3ccccc32)cc1 (stereo not given) | -4% | 0% | -9%
CCN(CC)c1ccc(/C=N/N(c2ccccc2)c2ccccc2)c(O)c1 | ? | 0% | ?
Cc1ccc(CC(=O)c2ccc(Cl)cc2)cc1 | 15% | . | 22%
N#CC[n+]1cc(-c2ccc(Cl)cc2)n2c1CCC2 | 4% | -5% | -3%
COc1cc(NC(=S)NC2CC(C)(C)NC(C)(C)C2)c(OC)cc1Cl | -2% | 0% | -5%
O=C(Nc1ccc(Cc2ccncc2)cc1)C1CCC(N2C(=O)C3C4C=CC(C4)C3C2=O)CC1 (stereo not given) | -42% | -4% | ?
SMILES | RORg inh | KinaseGlo FLuc | VP16 counter
COc1ccc(OC)c(NC(=O)CCCN2C(=S)NC(C)(C)CC2C)c1 (stereo not given) | 11µM* | -4% | 18µM*
COc1ccc(-c2cc(-c3ccccc3O)[nH]n2)cc1OC | 7.1µM* | 10% | ?
Cc1ccc(-c2noc(CCC(=O)NCC3CCCO3)n2)cc1 (stereo not given) | -3% | -4% | -6%
O=C(Nc1nccs1)C1Cc2ccccc2CN1S(=O)(=O)c1ccc(F)cc1 (stereo not given) | ? | 1% | -11%
O=c1c(-c2ccc(Cl)cc2)nc2cnc(N3CCNCC3)nc2n1CCc1ccccc1 | -8% | . | -26%
CC(C)(C)c1ccc(C(=O)NC(=S)Nc2nc3c(s2)CCCC3)cc1 | 1.8µM* | 1% | 4.5µM*
COc1ccc(/C=C/C(=O)O)cc1S(=O)(=O)N1CCCCC1 | 0% | -1% | -4%
CC(C)c1nc(SCC(=O)NCc2ccccc2)n[nH]1 | -5% | 2% | 5%
COc1ccc(NC(=O)N2CC3(CCN(S(=O)(=O)c4ccccc4)CC3)C2)cc1 | 29% | -1% | 26%
CCOCc1c(C(=O)OCC(=O)/C(C#N)=C(\C)N)oc2ccccc12 | 5% | 2% | 7%
O=C(CSC1=NNC(c2ccccn2)S1)Nc1ccc(C(F)(F)F)cc1 (stereo not given) | 3.2µM* | . | 5µM*
COC(=O)CNC(=O)Cn1c(=O)n(Cc2ccc(F)cc2)c(=O)c2sccc21 | -8% | . | 5%
COc1ccc2cc(-c3cc(C(=O)O)c4ccccc4n3)ccc2c1 | 4% | 7.9µM* | -2%
O=C(NCC1CCCO1)c1cccc(F)c1 (stereo not given) | 11% | 3% | 4%
CC1CC(C)(C)NC(=S)N1CCC(=O)N1CCN(c2ccccc2)CC1 (stereo not given) | 7.9µM* | -1% | ?
CS(=O)(=O)Nc1ccc(-c2n[nH]c(=S)n2-c2ccccc2)cc1 | ? | 1% | 9%
CC1(C(=O)N2CC3(CC(c4cccc([N+](=O)[O-])c4)=NO3)C[C@H]2C(=O)NCC(N)=O)CC1 (stereo not given in full) | 14% | -2% | 1%
